Measurements from PubChem BioAssay AID1159580 (chemical genetic matrix, 2015).
The whole screen tested about 5,500 compounds, of which about 2,000 (36%) were called active. About 18% were inconclusive and are not listed. Cut-off read from the data, not from the text of the source: active = normalized growth mostly below about 0.91 (no sharp cut-off); inconclusive = no clear call, values can overlap the other calls; inactive = mostly above about 0.92. The list shows a part of the results.

Test: chemical genetic growth profiling, strain panel (AID 1159580);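 note: tested at 20 µM; growth read once vehicle control cultures reached saturation at 30 °C; 1 = growth at the plate median or of vehicle wells; lower values mean less growth of the strain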
Settings: growth OD

Measured: normalized growth

O=C1C=CC(=O)c2c(O)cccc21
inactive: S. cerevisiae deletion strains, locus YJR043C, strain POL32, hits give low values 1.01 | S. cerevisiae deletion strains, locus YJR066W, strain TOR1, hits give low values 0.894 | S. cerevisiae deletion strains, locus YKL009W, strain mrt4, hits give low values 0.934 | S. cerevisiae deletion strains, locus YKL068W, hits give low values 0.982 | S. cerevisiae deletion strains, locus YKL085W, strain MDH1 (second series), hits give low values 0.97 | S. cerevisiae deletion strains, locus YKL085W, strain MDH1, hits give low values 0.97 | S. cerevisiae deletion strains, locus YKL160W, strain elf1, hits give low values 1 | S. cerevisiae deletion strains, locus YKL190W, strain CNB1, hits give low values 0.986 | S. cerevisiae deletion strains, locus YKR001C, strain vps1, hits give low values 0.938 | S. cerevisiae deletion strains, locus YKR026C, strain gcn3, hits give low values 0.983 | S. cerevisiae deletion strains, locus YKR091W, strain srl3, hits give low values 0.983 | S. cerevisiae deletion strains, locus YLL001W, strain dnm1, hits give low values 0.968 | S. cerevisiae deletion strains, locus YLL026W, hits give low values 1.01 | S. cerevisiae deletion strains, locus YLL041C, strain sdh2, hits give low values 1 | S. cerevisiae deletion strains, locus YLR027C, strain aat2, hits give low values 0.984 | S. cerevisiae deletion strains, locus YLR039C, strain RIC1, hits give low values 0.699 | S. cerevisiae deletion strains, locus YLR058C, strain SHM2, hits give low values 0.947 | S. cerevisiae deletion strains, locus YLR102C, strain apc9, hits give low values 0.989 | S. cerevisiae deletion strains, locus YLR113W, strain HOG1, hits give low values 0.922 | S. cerevisiae deletion strains, locus YLR221C, strain rsa3, hits give low values 0.947 | S. cerevisiae deletion strains, locus YLR258W, strain gsy2, hits give low values 0.979 | S. cerevisiae deletion strains, locus YLR262C, strain YPT6, hits give low values 0.731 | S. cerevisiae deletion strains, locus YLR268W, strain sec22, hits give low values 0.995 | S. cerevisiae deletion strains, locus YLR330W, strain CHS5, hits give low values 1 | S. cerevisiae deletion strains, locus YLR342W, strain FKS1 (second series), hits give low values 0.967 | S. cerevisiae deletion strains, locus YLR342W, strain FKS1, hits give low values 0.986 | S. cerevisiae deletion strains, locus YLR357W, strain rsc2, hits give low values 0.964 | S. cerevisiae deletion strains, locus YLR370C, strain arc18, hits give low values 0.979 | S. cerevisiae deletion strains, locus YLR384C, strain iki3, hits give low values 0.957 | S. cerevisiae deletion strains, locus YLR418C, strain cdc73, hits give low values 0.885 | S. cerevisiae deletion strains, locus YML016C, strain PPZ1, hits give low values 0.975 | S. cerevisiae deletion strains, locus YML032C, strain rad52, hits give low values 0.915 | S. cerevisiae deletion strains, locus YML120C, strain ndi1, hits give low values 0.987 | S. cerevisiae deletion strains, locus YML124C, strain tub3, hits give low values 0.993 | S. cerevisiae deletion strains, locus YMR058W, strain fet3, hits give low values 0.983 | S. cerevisiae deletion strains, locus YMR078C, strain ctf18, hits give low values 0.986 | S. cerevisiae deletion strains, locus YMR125W, strain sto1, hits give low values 0.991 | S. cerevisiae deletion strains, locus YMR129W, hits give low values 1.03 | S. cerevisiae deletion strains, locus YMR205C, strain PFK2, hits give low values 0.91 | S. cerevisiae deletion strains, locus YMR223W, strain ubp8, hits give low values 0.966 | S. cerevisiae deletion strains, locus YMR231W, strain pep5, hits give low values 0.975 | S. cerevisiae deletion strains, locus YMR307W, strain GAS1, hits give low values 0.944 | S. cerevisiae deletion strains, locus YNL067W, strain RPL9B, hits give low values 0.979 | S. cerevisiae deletion strains, locus YNL153C, strain GIM3, hits give low values 0.964 | S. cerevisiae deletion strains, locus YNL183C, strain NPR1, hits give low values 0.932 | S. cerevisiae deletion strains, locus YNL209W, strain ssb2, hits give low values 0.983 | S. cerevisiae deletion strains, locus YNL233W, strain BNI4, hits give low values 0.996 | S. cerevisiae deletion strains, locus YNL248C, strain rpa49, hits give low values 1.08 | S. cerevisiae deletion strains, locus YNL250W, strain rad50, hits give low values 0.987 | S. cerevisiae deletion strains, locus YNL271C, strain bni1, hits give low values 0.982 | S. cerevisiae deletion strains, locus YNL298W, strain CLA4, hits give low values 0.998 | S. cerevisiae deletion strains, locus YNL307C, strain MCK1, hits give low values 0.994 | S. cerevisiae deletion strains, locus YNL322C, strain KRE1 (second series), hits give low values 1.01 | S. cerevisiae deletion strains, locus YNR049C, strain mso1, hits give low values 0.993 | S. cerevisiae deletion strains, locus YNR052C, strain pop2, hits give low values 1.01 | S. cerevisiae deletion strains, locus YOL012C, strain htz1 1.06 | S. cerevisiae deletion strains, locus YOL147C, strain pex11, hits give low values 0.994 | S. cerevisiae deletion strains, locus YOR001W, strain rrp6, hits give low values 0.966 | S. cerevisiae deletion strains, locus YOR061W, strain CKA2, hits give low values 0.947 | S. cerevisiae deletion strains, locus YOR069W, strain VPS5, hits give low values 0.981 | S. cerevisiae deletion strains, locus YOR070C, strain gyp1, hits give low values 0.993 | S. cerevisiae deletion strains, locus YOR080W, strain dia2, hits give low values 0.971 | S. cerevisiae deletion strains, locus YOR083W, strain WHI5, hits give low values 0.99 | S. cerevisiae deletion strains, locus YOR106W, strain vam3, hits give low values 0.91 | S. cerevisiae deletion strains, locus YOR136W, strain idh2, hits give low values 0.993 | S. cerevisiae deletion strains, locus YOR144C, strain elg1, hits give low values 0.988 | S. cerevisiae deletion strains, locus YOR184W, strain ser1, hits give low values 0.984 | S. cerevisiae deletion strains, locus YOR231W, strain MKK1, hits give low values 0.964 | S. cerevisiae deletion strains, locus YOR265W, strain rbl2, hits give low values 0.966 | S. cerevisiae deletion strains, locus YOR290C, strain snf2, hits give low values 0.989 | S. cerevisiae deletion strains, locus YOR316C, strain cot1, hits give low values 0.99 | S. cerevisiae deletion strains, locus YPL051W, strain arl3, hits give low values 0.97 | S. cerevisiae deletion strains, locus YPL078C, strain atp4, hits give low values 0.974 | S. cerevisiae deletion strains, locus YPL106C, strain sse1, hits give low values 0.881 | S. cerevisiae deletion strains, locus YPL240C, strain hsp82, hits give low values 0.973 | S. cerevisiae deletion strains, locus YPL241C, strain CIN2, hits give low values 0.987 | S. cerevisiae deletion strains, locus YPL256C, strain CLN2, hits give low values 0.94 | S. cerevisiae deletion strains, locus YPR119W, strain clb2, hits give low values 0.992 | S. cerevisiae deletion strains, locus YPR141C, strain kar3, hits give low values 0.982 | S. cerevisiae deletion strains, locus YPR163C, strain tif3, hits give low values 1.01 | S. cerevisiae deletion strains, locus YPR167C, strain met16, hits give low values 1 | S. cerevisiae deletion strains, strain wtn01, hits give low values 1.04 | S. cerevisiae strains, strain wild type, hits give low values 0.987
active: S. cerevisiae deletion strains, locus YLR262C, strain YPT6 (second series), hits give low values 0.727 | S. cerevisiae deletion strains, locus YLR320W, strain mms22, hits give low values 0.851 | S. cerevisiae deletion strains, locus YNL071W, strain lat1, hits give low values 0.897 | S. cerevisiae deletion strains, locus YOR270C, strain vph1, hits give low values 0.775
